According to PubChem BioAssay:
Results filed as inconclusive are left out. Calls of active or inactive are those of the source. Rule as the data show it, unless noted: active = percent of DMSO control GFP below about 86%; inactive = the rest, inconclusive results apart.

Tests used:
[1] = rapamycin-like changes in RPL19A-GFP expression – cell-based, S. cerevisiae, multiplex flow cytometry, primary screen (AID 1862);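 also: lower values mimic rapamycin by blocking the RPL19A rise seen in DMSO cells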; settings: S. cerevisiae RPL19A-GFP strain, flow cytometry fluorescence, 3 h; at 10 µM; stronger effect = lower value
[2] = TOR pathway GLN3 branch reporter MEP2-GFP changes – S. cerevisiae, multiplex flow cytometry, primary screen (AID 1867;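 active = GFP response, as percent of the DMSO control, above the screen-wide mean plus 3 SD, about 139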;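 also: median GFP channel fluorescence of barcode-gated MEP2-GFP cells measured by flow cytometry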); settings: S. cerevisiae MEP2-GFP strain, 3 h, at 10 µM, stronger effect = higher value, 100% means same as DMSO wells
[3] = TOR pathway RTG branch CIT2 reporter changes – S. cerevisiae, GFP fusion, multiplex flow cytometry, primary screen (AID 1870;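 active = percent response above a set limit, the screen-wide mean plus 3 SD, cut at about 130% in these data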;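 also: barcoded CIT2-GFP strain pooled with four other GFP strains with rapamycin as positive control; median GFP fluorescence per well over plate mean of DMSO wells so 100% = DMSO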); settings: S. cerevisiae CIT2-GFP expression, 3 h, at 10 µM, stronger effect = higher value
[4] = TOR pathway LAP4-GFP level changes – S. cerevisiae, multiplex flow cytometry, primary screen (AID 1873;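 active = GFP signal, as percent of the solvent control, above the screen mean plus 3 SD, about 149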); settings: S. cerevisiae LAP4-GFP expression, 3 h, at 10 µM, stronger effect = higher value
[5] = yeast AGP1-GFP level changes, GLN3 branch – cell-based, multiplex flow cytometry, S. cerevisiae, primary screen (AID 1887;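 active = GFP signal above the screen-wide mean plus 3 SD, that is over about 124.5% of the solvent control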;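 also: AGP1-GFP fusion strain of S. cerevisiae within a five-strain barcoded multiplex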); settings: 3 h, at 10 µM, stronger effect = higher value
[6] = reduced mouse 2C T cell binding to pMHC/ICAM-1 vesicles – MLPCN validation set, flow cytometry, LFA-1/ICAM-1 modulator project, pilot screen (AID 2523;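 active = response below a set limit, under 55% cells CD8-positive and vesicle-bound, and CD8 cells' 90th-percentile brightness under 279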;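 as to vesicle binding response: mean PE anti-B7-1 fluorescence of CD8+ cells relative to row control; 100% = QL9-loaded vesicles with DMSO vehicle in the same plate row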); settings: 2C mouse CD8+ T cells, at 7 µM, stronger effect = lower value; double positive events: measured here: CD8+/vesicle+ event percentage
[7] = target: Integrin beta-1 (Homo sapiens) + Integrin alpha-4 (Homo sapiens) (UniProt P13612+P05556); test: alpha4beta1 integrin LIBS antibody binding reduction – U937 cells, HUTS-21 mAb, flow cytometry, validation set, VLA-4 allosteric modulator project, pilot screen (AID 2674;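 active = inhibition above 50%, about 3 SD of the validation set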;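 also: antibody binding induced by the VLA-4 ligand LDV present at three times its Kd; 0% = LDV ligand with antibody and no compound and 100% = antibody without LDV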); settings: HUTS-21 LIBS mAb binding, at 6.7 µM, stronger effect = higher value, binding induced by LDV ligand
[8] = calorie-restriction mimetic ROS inhibitors, yeast – validation compound set, pilot screen (AID 2706;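 active = superoxide response below 65% of plate, a cut near 3 SD across the whole screen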;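 also: yeast exposed to compound for one week at 30 degrees C before staining; 100% = mean of all compound wells on the same plate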); settings: S. cerevisiae aging, superoxide DHE fluorescence; at 10 µM; stronger effect = lower value
[9] = target: Beta-adrenergic receptor kinase 1 (Homo sapiens) (UniProt P25098); test: GRK2 binders displacing RNA aptamer, biochemical, validation, human GRK2, bead flow cytometry (AID 488806;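 active = aptamer binding inhibition above 30%, about 3 SD of noise from non-fluorescent compounds; inactive = inhibition at or below 30%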); settings: bead-bound GRK2, FAM-aptamer displacement, at 10 µM, stronger effect = higher value
[10] = target: Beta-2 adrenergic receptor (Homo sapiens) (UniProt P07550); test: agonist-induced loss of surface beta2AR – cell-based, FAP fluorogen, flow cytometry, validation set, pilot screen (AID 504459;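 active = percent response above 42, roughly 3 SD of non-fluorescent test compounds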;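 also: agonist-driven loss of surface beta2AR via internalization measured by FAP dye flow cytometry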); settings: Am2.2-beta2AR cells, at 10 µM, stronger effect = higher value
[11] = target: AP-2 complex subunit beta (Homo sapiens) (UniProt P63010); test: beta-arrestin/AP2 interaction blockers – biochemical, validation set, GST-AP2 beads, flow cytometry, pilot screen (AID 504541;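 active = inhibition above 54%, about 3 SD of non-fluorescent compounds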;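 also: AP2 carries R879A mutation and is captured from E. coli lysate; bead-bound FITC arrestin peptide fluorescence measuring arrestin peptide binding to AP2; 0% = DMSO wells and 100% = excess unlabeled arrestin peptide control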); settings: FITC arrestin peptide, at 10 µM, stronger effect = higher value, AP2 beta2 appendage fragment, R879A mutant
[12] = cytosolic pH regulators acting via V-ATPase – S. cerevisiae, pHLuorin, HTS validation (AID 504600; in the data active = response above about 15%;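 also: plate controls were DMSO for no effect and reference compound for full effect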); settings: V-ATPase proton transport, at 10 µM, stronger effect = higher value
[13] = system: anti-desmoglein-3 scFv antibody binding to human DSG3; test: blockers of pathogenic pemphigus antibody–desmoglein-3 binding – biochemical, validation compound set, bead-based, flow cytometry, pilot screen (AID 588368;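 active = binding below the plate cutoff, the plate median minus 3 SD, with a reading above zero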;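 also: signal is the median channel fluorescence of bead-bound GFP antibody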); settings: Protein G beads, DSG3-Fc, scFv-GFP binding, at 10 µM, stronger effect = lower value
[14] = Nile Red efflux blockade in pump-expressing yeast – validation compound set, multiplex, phenotypic, pilot screen (AID 588506;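 active = efflux inhibition above 0.42, the validation set average plus 4 SD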;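 also: Nile Red retained in cells so higher fluorescence means more efflux inhibition; 0 = negative control wells and 1 = enniatin B 25 µM full block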); settings: S. cerevisiae pump-expressing triplex, Nile Red efflux flow cytometry; at 10 µM; stronger effect = higher value; the pumps come from Candida albicans
[15] = target: ATP-binding cassette sub-family B member 6 (Homo sapiens) (UniProt Q9NP58); test: blockers of ABCB6-driven porphyrin uptake – K562-ABCB6 cells, flow cytometry, validation set, pilot screen (AID 588550;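 active = inhibition above the screen-wide mean plus 3 SD, about 51%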;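 also: 0% = DMSO wells and 100% = benzethonium chloride 70 µM positive control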); settings: K562-ABCB6 porphyrin accumulation, 1 h, at 10 µM, stronger effect = higher value
[16] = AML differentiation inducers, ER-HoxA9 marrow cells – cell-based, GFP/MAC1 double positive, flow cytometry, validation set, primary screen (AID 588685;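 active = differentiation response of at least 50%, scaled between solvent and reference control, from cells with both markers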;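 also: compound exposure lasts four days before antibody staining and flow analysis; 0% = DMSO wells and 100% = 5 µM fulvestrant positive control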); settings: stronger effect = higher value, normalized: vehicle 0, fulvestrant 100

Chain of Beta-adrenergic receptor kinase 1 (Homo sapiens) (P25098 whole entry, looked up): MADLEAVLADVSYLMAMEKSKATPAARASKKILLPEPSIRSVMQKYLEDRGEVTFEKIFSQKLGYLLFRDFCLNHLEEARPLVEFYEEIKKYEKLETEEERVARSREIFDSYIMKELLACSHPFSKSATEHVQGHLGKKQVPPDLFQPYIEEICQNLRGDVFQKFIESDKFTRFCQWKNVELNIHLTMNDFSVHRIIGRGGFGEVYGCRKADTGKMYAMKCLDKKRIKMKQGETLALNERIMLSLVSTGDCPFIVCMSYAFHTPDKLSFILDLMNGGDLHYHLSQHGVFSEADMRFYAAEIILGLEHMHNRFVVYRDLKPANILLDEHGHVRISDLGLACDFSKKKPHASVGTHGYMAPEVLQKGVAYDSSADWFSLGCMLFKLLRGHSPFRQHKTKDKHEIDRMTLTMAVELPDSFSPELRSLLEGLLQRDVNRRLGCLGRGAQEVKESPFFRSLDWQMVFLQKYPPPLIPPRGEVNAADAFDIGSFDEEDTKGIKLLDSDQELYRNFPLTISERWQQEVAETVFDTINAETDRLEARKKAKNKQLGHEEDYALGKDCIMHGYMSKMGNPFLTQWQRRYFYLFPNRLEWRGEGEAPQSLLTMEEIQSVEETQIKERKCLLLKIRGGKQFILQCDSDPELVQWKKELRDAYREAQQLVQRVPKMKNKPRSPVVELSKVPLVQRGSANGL
Chain of Integrin beta-1 (Homo sapiens) + Integrin alpha-4 (Homo sapiens) (P05556 whole entry, looked up): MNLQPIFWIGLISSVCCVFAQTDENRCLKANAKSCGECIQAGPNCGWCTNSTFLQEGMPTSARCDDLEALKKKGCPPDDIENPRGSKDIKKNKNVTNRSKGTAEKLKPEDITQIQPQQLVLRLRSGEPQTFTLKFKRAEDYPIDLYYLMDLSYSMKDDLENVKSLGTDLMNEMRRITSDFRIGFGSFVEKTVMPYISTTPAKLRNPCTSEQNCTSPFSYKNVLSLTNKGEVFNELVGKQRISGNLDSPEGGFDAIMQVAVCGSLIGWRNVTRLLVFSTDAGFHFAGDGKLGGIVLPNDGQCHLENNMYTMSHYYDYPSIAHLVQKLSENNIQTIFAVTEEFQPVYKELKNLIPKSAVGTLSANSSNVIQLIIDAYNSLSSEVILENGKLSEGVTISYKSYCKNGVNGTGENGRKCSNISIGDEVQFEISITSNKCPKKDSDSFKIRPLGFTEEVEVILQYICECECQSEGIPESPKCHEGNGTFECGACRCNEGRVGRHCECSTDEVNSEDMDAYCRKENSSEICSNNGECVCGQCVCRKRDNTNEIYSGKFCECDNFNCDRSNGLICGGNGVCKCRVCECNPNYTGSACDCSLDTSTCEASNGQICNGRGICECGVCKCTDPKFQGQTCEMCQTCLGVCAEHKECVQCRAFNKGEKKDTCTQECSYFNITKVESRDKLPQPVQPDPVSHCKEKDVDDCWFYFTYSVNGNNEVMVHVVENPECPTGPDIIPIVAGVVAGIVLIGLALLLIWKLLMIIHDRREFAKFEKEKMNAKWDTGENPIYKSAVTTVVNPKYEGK
Chain of Integrin beta-1 (Homo sapiens) + Integrin alpha-4 (Homo sapiens) (P13612 whole entry, looked up): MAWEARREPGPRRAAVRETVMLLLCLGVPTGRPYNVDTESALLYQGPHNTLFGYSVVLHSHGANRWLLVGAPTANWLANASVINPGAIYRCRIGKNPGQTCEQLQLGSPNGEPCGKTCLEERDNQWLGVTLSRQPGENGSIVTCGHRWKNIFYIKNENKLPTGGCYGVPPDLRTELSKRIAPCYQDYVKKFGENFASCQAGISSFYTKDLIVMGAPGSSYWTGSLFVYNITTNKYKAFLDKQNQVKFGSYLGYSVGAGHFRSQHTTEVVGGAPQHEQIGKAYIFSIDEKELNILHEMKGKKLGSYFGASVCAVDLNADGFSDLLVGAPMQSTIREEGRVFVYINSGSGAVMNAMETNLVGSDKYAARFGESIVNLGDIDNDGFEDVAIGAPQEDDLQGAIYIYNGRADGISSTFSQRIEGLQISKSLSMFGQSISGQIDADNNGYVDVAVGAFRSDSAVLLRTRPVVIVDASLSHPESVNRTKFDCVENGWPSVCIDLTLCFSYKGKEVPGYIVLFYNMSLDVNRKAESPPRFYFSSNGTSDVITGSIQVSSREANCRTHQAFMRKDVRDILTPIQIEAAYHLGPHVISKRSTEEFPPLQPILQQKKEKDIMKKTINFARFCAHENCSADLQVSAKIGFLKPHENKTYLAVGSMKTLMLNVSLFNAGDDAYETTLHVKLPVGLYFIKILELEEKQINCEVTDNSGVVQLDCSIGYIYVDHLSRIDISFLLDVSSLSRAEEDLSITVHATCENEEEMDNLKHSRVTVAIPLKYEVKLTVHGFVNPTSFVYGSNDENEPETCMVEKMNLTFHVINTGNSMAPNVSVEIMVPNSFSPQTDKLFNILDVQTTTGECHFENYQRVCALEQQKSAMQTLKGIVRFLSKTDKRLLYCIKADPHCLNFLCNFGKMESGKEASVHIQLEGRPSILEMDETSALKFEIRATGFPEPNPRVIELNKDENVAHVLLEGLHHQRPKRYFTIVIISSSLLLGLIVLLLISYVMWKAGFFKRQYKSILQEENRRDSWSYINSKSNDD
Chain of Beta-2 adrenergic receptor (Homo sapiens) (P07550 whole entry, looked up): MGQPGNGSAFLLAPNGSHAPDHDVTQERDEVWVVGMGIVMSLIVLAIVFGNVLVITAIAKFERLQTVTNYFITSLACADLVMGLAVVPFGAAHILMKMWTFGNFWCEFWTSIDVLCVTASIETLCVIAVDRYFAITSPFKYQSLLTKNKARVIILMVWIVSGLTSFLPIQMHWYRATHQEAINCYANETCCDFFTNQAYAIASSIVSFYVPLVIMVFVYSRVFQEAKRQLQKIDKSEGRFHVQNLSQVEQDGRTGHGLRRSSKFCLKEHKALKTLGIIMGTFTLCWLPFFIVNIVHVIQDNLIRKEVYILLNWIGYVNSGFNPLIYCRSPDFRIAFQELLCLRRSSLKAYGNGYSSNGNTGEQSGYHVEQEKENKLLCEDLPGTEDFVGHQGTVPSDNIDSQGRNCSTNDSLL
Chain of ATP-binding cassette sub-family B member 6 (Homo sapiens) (Q9NP58 whole entry, looked up): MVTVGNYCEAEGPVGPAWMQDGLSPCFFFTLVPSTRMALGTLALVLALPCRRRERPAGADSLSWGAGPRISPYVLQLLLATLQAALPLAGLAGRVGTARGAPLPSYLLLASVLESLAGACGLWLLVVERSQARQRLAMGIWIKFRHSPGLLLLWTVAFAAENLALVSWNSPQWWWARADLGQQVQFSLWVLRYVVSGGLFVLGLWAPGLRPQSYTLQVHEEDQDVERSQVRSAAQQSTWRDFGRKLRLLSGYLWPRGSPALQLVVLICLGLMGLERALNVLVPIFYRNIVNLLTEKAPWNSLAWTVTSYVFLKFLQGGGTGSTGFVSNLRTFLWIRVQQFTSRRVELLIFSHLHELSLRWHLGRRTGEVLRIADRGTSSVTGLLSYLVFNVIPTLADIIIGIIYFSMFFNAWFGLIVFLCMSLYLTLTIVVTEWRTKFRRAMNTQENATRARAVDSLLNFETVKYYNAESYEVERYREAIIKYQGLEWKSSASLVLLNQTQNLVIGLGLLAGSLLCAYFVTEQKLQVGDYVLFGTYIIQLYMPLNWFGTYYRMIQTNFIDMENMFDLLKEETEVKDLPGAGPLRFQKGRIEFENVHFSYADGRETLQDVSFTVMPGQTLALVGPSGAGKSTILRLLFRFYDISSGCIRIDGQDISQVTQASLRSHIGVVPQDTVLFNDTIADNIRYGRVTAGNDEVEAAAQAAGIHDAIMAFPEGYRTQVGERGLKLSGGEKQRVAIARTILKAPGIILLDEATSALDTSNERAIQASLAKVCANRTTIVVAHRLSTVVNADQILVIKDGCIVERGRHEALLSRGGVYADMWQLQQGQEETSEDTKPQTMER
Chain of AP-2 complex subunit beta (Homo sapiens) (P63010 whole entry, looked up, the tested form may be a part, one chain of several): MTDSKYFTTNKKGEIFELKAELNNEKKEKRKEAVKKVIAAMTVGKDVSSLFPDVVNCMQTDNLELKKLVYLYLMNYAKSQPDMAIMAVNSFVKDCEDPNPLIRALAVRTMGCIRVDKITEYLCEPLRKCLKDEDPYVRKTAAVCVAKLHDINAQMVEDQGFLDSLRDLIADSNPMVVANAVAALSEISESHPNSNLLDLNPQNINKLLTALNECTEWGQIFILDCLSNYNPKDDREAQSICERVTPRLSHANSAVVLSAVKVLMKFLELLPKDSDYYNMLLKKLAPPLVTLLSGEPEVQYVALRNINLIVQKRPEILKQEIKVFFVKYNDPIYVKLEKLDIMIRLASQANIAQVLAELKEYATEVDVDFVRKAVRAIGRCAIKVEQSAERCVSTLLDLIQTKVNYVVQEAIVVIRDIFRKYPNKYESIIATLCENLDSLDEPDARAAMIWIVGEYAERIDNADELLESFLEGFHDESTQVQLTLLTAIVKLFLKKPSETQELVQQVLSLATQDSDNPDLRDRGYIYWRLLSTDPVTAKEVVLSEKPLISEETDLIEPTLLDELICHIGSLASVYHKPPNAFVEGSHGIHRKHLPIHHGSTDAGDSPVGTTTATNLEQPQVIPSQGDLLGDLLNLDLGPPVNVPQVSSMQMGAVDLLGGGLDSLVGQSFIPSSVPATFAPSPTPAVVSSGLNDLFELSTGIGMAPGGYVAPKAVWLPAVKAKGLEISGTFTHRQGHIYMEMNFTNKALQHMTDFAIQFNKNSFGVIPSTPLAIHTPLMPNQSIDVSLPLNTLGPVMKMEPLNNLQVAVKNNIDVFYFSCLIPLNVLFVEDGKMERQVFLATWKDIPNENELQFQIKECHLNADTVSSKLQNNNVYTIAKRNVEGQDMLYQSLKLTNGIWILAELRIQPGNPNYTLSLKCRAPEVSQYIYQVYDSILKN

CC(CCc1ccccc1)NC(=O)/C=C/c1ccccc1 (stereo not drawn)
61.8%: double positive events [6]
inactive: percent of DMSO control GFP [1] 92.6% | GFP response vs DMSO [2] 132% | percent response of DMSO control [3] 107% | GFP response vs DMSO [4] 92.4% | GFP response, % of DMSO [5] 81.7% | vesicle binding response [6] 129% | inhibition [7] 1.61% | superoxide response (% of plate) [8] 91.7% | aptamer binding inhibition [9] 5% | response [10] -12.9% | inhibition [11] -0.16% | response [12] 1.44% | binding (% of control) [13] 103% | efflux inhibition (fraction of control) [14] -0.13 | inhibition [15] 12% | differentiation response [16] 0%

CN(C)C(=O)Oc1ccc[n+](C)c1
62.3%: double positive events [6]
inactive: percent of DMSO control GFP [1] 102% | GFP response vs DMSO [2] 106% | percent response of DMSO control [3] 94.2% | GFP response vs DMSO [4] 94.7% | GFP response, % of DMSO [5] 95.9% | vesicle binding response [6] 1200% | inhibition [7] 0.58% | superoxide response (% of plate) [8] 104% | aptamer binding inhibition [9] 4% | response [10] 0.34% | inhibition [11] 16.8% | response [12] -1.45% | binding (% of control) [13] 103% | efflux inhibition (fraction of control) [14] -0.1 | inhibition [15] 13% | differentiation response [16] -1.71%

COc1ccc2c(C=O)cn(C)c2c1
inactive: percent of DMSO control GFP [1] 89.8% | GFP response vs DMSO [2] 137% | percent response of DMSO control [3] 103% | GFP response vs DMSO [4] 82% | GFP response, % of DMSO [5] 85% | vesicle binding response [6] 151% | inhibition [7] 6.46% | superoxide response (% of plate) [8] 87.5% | aptamer binding inhibition [9] 7% | response [10] -0.49% | inhibition [11] 9.51% | response [12] -4.19% | binding (% of control) [13] 105% | efflux inhibition (fraction of control) [14] 0.27 | inhibition [15] 11% | differentiation response [16] 4.91%
66.8%: double positive events [6]

O=c1[nH]c(=O)n(C2CCCO2)cc1F (stereo not drawn)
60.9%: double positive events [6]
inactive: percent of DMSO control GFP [1] 93.5% | GFP response vs DMSO [2] 117% | percent response of DMSO control [3] 97.9% | GFP response vs DMSO [4] 81.4% | GFP response, % of DMSO [5] 95.6% | vesicle binding response [6] 137% | inhibition [7] -17.8% | superoxide response (% of plate) [8] 96.1% | aptamer binding inhibition [9] 7% | response [10] -4.34% | inhibition [11] -10.2% | response [12] 6.89% | binding (% of control) [13] 110% | efflux inhibition (fraction of control) [14] 0.09 | inhibition [15] 14% | differentiation response [16] 35.2%

Cc1ccc(SCC(=O)Nc2nccs2)cc1
inactive: percent of DMSO control GFP [1] 101% | GFP response vs DMSO [2] 105% | percent response of DMSO control [3] 98.6% | GFP response vs DMSO [4] 120% | GFP response, % of DMSO [5] 99.7% | vesicle binding response [6] 4850% | inhibition [7] 6.4% | superoxide response (% of plate) [8] 110% | aptamer binding inhibition [9] 4% | response [10] -0.63% | inhibition [11] -4.67% | response [12] -0.83% | binding (% of control) [13] 95.3% | efflux inhibition (fraction of control) [14] -0.24 | inhibition [15] 4% | differentiation response [16] -2.4%
60.5%: double positive events [6]

CC(=O)[C@H]1CC[C@H]2[C@@H]3C[C@H](C)C4=CC(=O)CC[C@]4(C)[C@H]3[C@@H](O)C[C@]12C
63.6%: double positive events [6]
inactive: percent of DMSO control GFP [1] 95.9% | GFP response vs DMSO [2] 116% | percent response of DMSO control [3] 102% | GFP response vs DMSO [4] 86.9% | GFP response, % of DMSO [5] 92.6% | vesicle binding response [6] 151% | inhibition [7] 2.58% | superoxide response (% of plate) [8] 95.6% | aptamer binding inhibition [9] 8% | response [10] -10% | inhibition [11] -0.56% | response [12] 2.7% | binding (% of control) [13] 108% | efflux inhibition (fraction of control) [14] 0.09 | inhibition [15] 9% | differentiation response [16] -2.46%

CC(=O)Nc1ccc(CN2CCN(C3CCCCC3)C(CCO)C2)cc1 (stereo not drawn)
62.8%: double positive events [6]
inactive: percent of DMSO control GFP [1] 102% | GFP response vs DMSO [2] 104% | percent response of DMSO control [3] 101% | GFP response vs DMSO [4] 114% | GFP response, % of DMSO [5] 120% | vesicle binding response [6] 172% | inhibition [7] -0.27% | superoxide response (% of plate) [8] 102% | aptamer binding inhibition [9] 0% | response [10] -18.9% | inhibition [11] -3.58% | response [12] -1.9% | binding (% of control) [13] 111% | efflux inhibition (fraction of control) [14] 0.12 | inhibition [15] 2% | differentiation response [16] -10.9%

COc1ccccc1NC(=O)C12CCC(C)(C(=O)C1)C2(C)C (stereo not drawn)
63.5%: double positive events [6]
inactive: percent of DMSO control GFP [1] 99.3% | GFP response vs DMSO [2] 105% | percent response of DMSO control [3] 102% | GFP response vs DMSO [4] 124% | GFP response, % of DMSO [5] 109% | vesicle binding response [6] 173% | inhibition [7] -2.82% | superoxide response (% of plate) [8] 121% | aptamer binding inhibition [9] 5% | response [10] -14.9% | inhibition [11] 15.9% | response [12] -0.35% | binding (% of control) [13] 102% | efflux inhibition (fraction of control) [14] 0 | inhibition [15] 1% | differentiation response [16] -4%

CC[C@H](C)C(=O)O[C@H]1C[C@@H](C)C=C2C=C[C@H](C)[C@H](CC[C@@H]3C[C@@H](O)CC(=O)O3)[C@H]21
inactive: percent of DMSO control GFP [1] 107% | GFP response vs DMSO [2] 108% | percent response of DMSO control [3] 103% | GFP response vs DMSO [4] 97% | GFP response, % of DMSO [5] 95.8% | vesicle binding response [6] 126% | inhibition [7] -5.11% | superoxide response (% of plate) [8] 93.1% | aptamer binding inhibition [9] 2% | response [10] 1.87% | inhibition [11] 49.7% | response [12] -9.69% | binding (% of control) [13] 109% | efflux inhibition (fraction of control) [14] 0.28 | inhibition [15] 0% | differentiation response [16] -11.9%
64.6%: double positive events [6]
